Compound activity from PubChem.
This is a sample that favours compounds with a hit; in the whole collection about 8% have one here.
RORgamma inh: qHTS for inhibitors of ROR gamma transcriptional activity | Drosophila S2 Gal4-RORgamma UAS-luciferase reporter, 20 h | Potency, µM (highest dose often 53.6 µM), without a hit: top-dose activity change, negative = inhibition, most hits filed as inhibitors | 310,000 compounds, 5.4% hits | AID 2551, 2010; note: potency is the fitted concentration of half-maximal effect; nearly all actives have a fitted effect of over 60% in size
Target sequence (P51450 whole entry, looked up, the tested form may be a part): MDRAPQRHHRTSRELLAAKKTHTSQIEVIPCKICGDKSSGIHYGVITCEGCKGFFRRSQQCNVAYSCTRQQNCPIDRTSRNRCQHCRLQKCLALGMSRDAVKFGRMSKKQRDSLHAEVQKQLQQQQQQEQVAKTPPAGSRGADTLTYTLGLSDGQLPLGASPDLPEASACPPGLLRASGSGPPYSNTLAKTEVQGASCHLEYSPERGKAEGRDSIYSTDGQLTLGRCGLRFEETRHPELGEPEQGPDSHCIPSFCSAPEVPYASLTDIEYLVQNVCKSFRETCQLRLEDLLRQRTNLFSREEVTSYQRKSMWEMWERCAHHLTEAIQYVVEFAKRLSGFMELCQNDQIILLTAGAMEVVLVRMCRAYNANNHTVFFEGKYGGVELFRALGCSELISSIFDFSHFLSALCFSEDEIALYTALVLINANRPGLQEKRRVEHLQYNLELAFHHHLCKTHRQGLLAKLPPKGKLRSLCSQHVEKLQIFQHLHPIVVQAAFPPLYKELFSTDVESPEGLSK
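Drosophila Schneider cells stably carrying a metallothionein-driven Gal4 DBD–ROR gamma fusion and a UAS-Photinus luciferase reporter were exposed to compound for 1 hr, then induced with copper sulfate (700 uM final) for 20 hr at ambient temperature before luminescence reading.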
Gal4-VP16 FLuc: VP16 counterscreen qHTS for inhibitors of ROR gamma transcriptional activity. Drosophila S2 Gal4-VP16 UAS-luciferase, luminescence, 20 h. Potency, µM (top dose mostly 53.6 µM), inactives show at the top dose activity, negative = inhibition, most hits filed as inhibitors. 310,000 compounds, 3.5% hits. AID 2546, 2010;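 note: Gal4-VP16 expression switched on by copper sulfate through the metallothionein promoter; potency is the fitted concentration of half-maximal effect; nearly all actives have a fitted effect of over 50% in size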
ELG1 DNA repair: qHTS screen for small molecules that inhibit ELG1-dependent DNA repair in human embryonic kidney (HEK293T) cells expressing luciferase-tagged ELG1 | 330,000 compounds, 2.3% hits | Potency, µM (doses to about 46.1 µM), for inactives: at the highest dose activity change, negative = inhibition, usual class: inhibitors | AID 504467, 2011 | HEK293T ELG1-luciferase reporter, luminescence, 16 h; DNA damage induced by 5-fluorouridine; note: potency is the fitted concentration of half-maximal effect; nearly all actives have a fitted effect of over 55% in size
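DMSO vehicle served as the neutral condition. Each well held 2,000 cells given 5-fluorouridine plus compound; after 16 hr at 37 °C/5% CO2, ONE-Glo was added and luciferase measured 30 min later.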
TSHR antag: Antagonists of the Thyroid Stimulating Hormone Receptor: HTS campaign; Thyrotropin receptor (Homo sapiens), P16473; TSHR-expressing cells, TSH-stimulated cAMP HTRF, 2 h; active compounds read low; activity change, negative = inhibition, % at 11.5 µM; 330,000 compounds, 0.2% hits; AID 504810, 2011;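 active = activity change below a set negative limit, meaning inhibition stronger than a set level, cut at about -70% in these data; inconclusive = activity change between two set negative limits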
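TSHR-expressing cells were treated with compounds, then stimulated with TSH at EC80 (4nM final) for 2 hours at 37 deg C. Cellular cAMP was measured by HTRF competition between lysate cAMP and cAMP-d2 for a cryptate-labelled anti-cAMP antibody.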
FBPA coupling cs: qHTS Assay for Inhibitors of Fructose-1,6-bisphosphate Aldolase from Giardia Lamblia: Coupling assay counterscreen; coupling enzyme system counterscreen, AmpLite Red fluorescence; activity change, negative = inhibition, % at 58.2 µM, hits read low; 290,000 compounds, 0.67% hits; in the data active = activity change below about -30%
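Coupling enzymes only (glyceraldehyde-3-phosphate) + compound, at 57.5 uM final, 10 min RT; add substrate/coupling/AmpLite Red mix, 20 min RT; fluorescence ex 525/em 598 nm. Actives flag coupling-system interference.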
An asterisk follows results filed as active; ? = inconclusive; . = no result shown; ! = not confirmed by another sample; [ ] = remark or other dose. Unless noted, calls come from the whole dose curve; as a rule, active = well fitted curve in the direction sought with a large enough effect; inconclusive = small, poorly fitted or top-dose-only effect, or another doubt; inactive = no such curve, though single readings can be large; an effect the other way counts as inactive or inconclusive. % is set by controls: 0 for no effect and ±100 for the full control effect.

SMILES	RORgamma inh	Gal4-VP16 FLuc	ELG1 DNA repair	TSHR antag	FBPA coupling cs
C[C@H](CO)N1C[C@H](C)[C@@H](CN(C)S(=O)(=O)c2ccccc2)Oc2c(NC(=O)C3CCCCC3)cccc2C1=O	.	.	21.7%	1.1	.
O=C1CSC(c2cn(-c3ccccc3)nc2-c2cc3ccccc3oc2=O)N1Cc1ccco1 (stereo not drawn)	7.8%	-1.8%	16.4µM*	-10.7	-3.3
CCN(CC)c1ccc(/C=N/NC(=O)OC)c(O)c1	?	?	?	0.7	-1.9
Cc1cccc(C)c1NC(=O)CN(C)C(=O)CN1C(=O)NC2(CCCC2)C1=O	.	.	0.0%	6.1	.
CC(Nc1c[nH]c(=O)[nH]c1=O)c1ccccc1 (stereo not drawn)	-31.3%	-0.5%	0.1%	5.7	2.1
CC(C)C1Cc2c(sc(NC(=S)NC(=O)c3ccccc3)c2C#N)CO1 (stereo not drawn)	5.62µM*	?	15.8%	-0.2	-2.1
CC1CCN(CCn2c(=S)[nH]c3ccccc3c2=O)CC1	?	-14.6%	8.2%	3.8	-2.9
O=C1NC2(CCCCC2)C(=O)N1Cc1cccc(C(F)(F)F)c1	31.7%	-0.3%	9.2µM*	-8.5	3.3
CC(=O)NNC(=O)CC(=O)Nc1nc(C23CC4CC(CC(C4)C2)C3)cs1	-6.1%	0.9%	-7.0%	-3.5	0.9
Nc1c(Cl)ncnc1N/N=C/c1ccccn1	0.398µM*	0.891µM*	?	-9.0	-7.7
O=C(Cc1cccs1)N[C@@H]1c2ccccc2CC[C@H]1OCc1ccccc1	.	.	5.3%	7.8	.
CN1CCCN(C(c2ccccc2)c2ccc(Cl)cc2)CC1 (stereo not drawn)	10µM*!	-9.9%	-7.5%	8.0	0.8
COc1ccc(NC(=S)Nc2ccccc2)c(OC)c1	12.6µM*	?	7.8%	1.5	0.7
COc1ccc2c(c1)-c1nc(NC(=O)c3cccs3)sc1CC2	8.91µM*	?	?	-20.8	-10.4
O=C(CCCC[C@@H]1SC[C@H]2NC(=O)N[C@H]12)Nc1ccc(C(=O)O)cc1	6.3%	-9.0%	.	.	1.5
COc1ccc(C(=O)Nn2c(SCC(=O)N3CCC(C)CC3)nc3ccccc3c2=O)cc1	10µM*	10µM*	?	36.3	9.2
CCOc1ccc(/C=C/C(=O)c2ccccc2)cc1	?	?	?	-8.2	2.8
CCN(C1CCCCC1)S(=O)(=O)c1ccc(S(=O)(=O)NCCc2ccncc2)cc1	?	-8.0%	?	-4.9	-2.2
NC(=O)c1cccc(S(=O)(=O)N2CCCCC2)c1	-7.0%[0.365 µM]	.	-1.1%	0.0	0.0
O=C(O)c1cccc(-n2sc3ccccc3c2=O)c1	.	.	23.6%	?	.
COc1ccc(C(=O)NCCn2cc(SCC(=O)NCc3ccco3)c3ccccc32)cc1	10µM*	-23.3%	?	-8.1	1.0
COc1cc(OC)c(-c2nn3c(C4CCCCC4)nnc3s2)cc1OC	-37.4%	-18.3%	20.6µM*	-14.1	-3.1
Cc1ccccc1NCc1ccccc1O	30.4%	13.5%	12.9%	-6.1	-32.9*
COc1cc(NC(=O)c2ccco2)c(C(=O)O)cc1OC	-16.8%	0.7%	-21.7%	-10.8	-15.3
O=C(CN(CCc1ccccc1)S(=O)(=O)c1ccc(Cl)cc1)N/N=C/c1ccc2c(c1)OCO2	-33.1%	-26.5%	-9.4%	-0.7	6.1
SMILES	RORgamma inh	Gal4-VP16 FLuc	ELG1 DNA repair	TSHR antag	FBPA coupling cs
CCN(Cc1ccccc1)C(=O)Cn1cc(S(=O)(=O)NC)c(S(=O)(=O)NC)c1	3.6%	-0.6%	-9.6%	-4.1	-3.0
c1cncc(-c2nc3cc4ccccc4cc3[nH]2)c1	?	?	?	-17.6	-9.8
CN(C)c1cccc(C(=O)OCC(=O)N(C)c2ccccc2)c1	2.1%	4.5%	-13.1%	6.5	0.4
COc1ccccc1-n1c(-c2cn(C)nc2C)n[nH]c1=S	-49.5%	-5.1%	15.5%	5.4	5.4
N#C/C(=C\c1cn(CCOc2ccccc2)c2ccccc12)C(=O)NCC1CCCO1 (stereo not drawn)	39.6%	-13.5%	?	-11.0	-2.7
CCN1C(=O)[C@H]2[C@@H](c3ccc(-c4cccc(Cl)c4)cc3)N[C@@](C)(C(=O)OC)[C@H]2C1=O	.	.	?	-2.4	.
N#CC(C#N)=C1C=CC=CN1/C(=C\c1ccco1)C(=O)c1ccc(Cl)cc1	5.01µM*	1.12µM*	?	-83.8*	0.2
CCOc1ccc(NC(=O)c2ccc(N3CC4CC(C3)c3cccc(=O)n3C4)c(N)c2)cc1 (stereo not drawn)	1.6%	0.1%	7.5%	-9.3	-1.9
CCOc1cc(N2CCOCC2)c(OCC)cc1NC(=O)c1cc(C)cc(C)c1	20.9%	2.5%	?	-10.8	-1.3
CCCc1cc(=O)n2[nH]c(C)c(-c3ccccc3)c2n1	7.08µM*	?	-17.1%	1.8	0.8
Cc1ccn2cc(-c3cccc(NC(=O)C(C)C)c3)nc2c1	3.98µM*	?	?	-4.3	-5.3
CCc1nnc(NC(=O)c2ccc(COc3ccc(C)cc3)o2)s1	-13.9%	3.9%	11.8%	-14.4	2.6
O=C(N/N=C/c1ccccn1)c1sc2ccccc2c1Cl	2.82µM*	3.16µM*	?	9.2	-2.9
Fc1ccc(C(CNC(=S)NC2CCCCC2)N2CCOCC2)cc1 (stereo not drawn)	8.91µM*	?	-1.1%	1.3	2.6
CCOC(=O)c1cc2c(nc1N)CC(C)(C)OC2	?	23.4%	?	-10.7	-1.7
CCCn1c(NC(=O)c2ccc(Br)cc2)nc2ccccc21	1µM*	1.26µM*	?	1.8	-3.2
Cc1ccc(/C=N/NC(=O)Cc2cccs2)o1	?	35.5µM*	35.0%	17.8	-3.5
